Experimental findings from PubChem BioAssay (NCATS) are described below.

Molecules are shown by their SMILES. Results filed as inconclusive are left out. Unmarked numbers belong to inactive results. Active and inactive are the calls of the source. Calls come from the whole dose curve; as a rule, active = well fitted inhibition curve with a large enough effect; inconclusive = small, poorly fitted or top-dose-only effect; inactive = no such curve, though single readings can be large or run the other way.
Potency is the fitted concentration of half-maximal effect.

Chain of N-terminal Xaa-Pro-Lys N-methyltransferase 1 (Homo sapiens) (Q9BV86 whole entry, looked up): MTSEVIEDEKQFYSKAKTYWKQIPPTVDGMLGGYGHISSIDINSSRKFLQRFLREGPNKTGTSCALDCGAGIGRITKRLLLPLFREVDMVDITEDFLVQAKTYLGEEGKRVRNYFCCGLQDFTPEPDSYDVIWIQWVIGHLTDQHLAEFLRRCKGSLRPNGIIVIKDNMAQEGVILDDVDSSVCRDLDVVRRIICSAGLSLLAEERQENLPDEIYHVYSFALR

One test deals with N-terminal Xaa-Pro-Lys N-methyltransferase 1 (Homo sapiens) (UniProt Q9BV86). Put plainly: qHTS Assay for Inhibitors of N-terminal methyltransferase 1 (NTMT1): LOPAC validation of the NTMT1 SAHH-coupled ThioGlo3 Assay (AID 1347143). For activity change, negative = inhibition: % is set by controls: 0 for no effect and ±100 for the full control effect.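 Note: SAH from peptide methylation measured as thiol fluorescence via SAHH coupling and ThioGlo3; nearly all actives have a fitted effect of over 70% in size.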 To be noted: recombinant NTMT1, SAHH-coupled ThioGlo3 fluorescence; series mostly up to 114 µM; activity change, negative = inhibition: at the top concentration. The method in brief:
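Steps: dispense 125nM NTMT1; pin-transfer test compounds at several concentrations, with 1uM RCC1-6 peptide as control; incubate 1 min; start with reagent holding 100uM SAM, 10uM SAHH, 15uM ThioGlo3; read at 0 and 30 min.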
Background: qHTS replaces the single test concentration by a dilution series.
On to `CN(C)C(N)=NCCC[C@H](N)C(=O)O`, for which the “activity change, negative = inhibition” value was -21.6%.
The same measure, in the same setting: then `CS(=O)(=O)c1ccc(-n2nc(C(F)(F)F)cc2-c2ccc(F)cc2)cc1`, with -3.86%; and `O=C(NOCC1CC1)c1cc(Br)c(F)c(F)c1Nc1ccc(I)cc1Cl`, with -14.2%; and `NC(=O)C(=O)O`, with -7.49%.
On the same count and under the same terms, to `C#C[C@]1(O)CC[C@H]2[C@@H]3CCC4=Cc5oncc5CC4(C)[C@H]3CCC21C` (stereo not given in full) belongs -19.5%; to `C=CC(N)CCC(=O)O` (stereo not given), -18.8%.
Still for that read-out and setting: then `CC1(C)CCC=[N+]1[O-]`, with -15.8%; and `CN1C2CCC1CC(OC(=O)C(O)c1ccccc1)C2` (stereo not given), with -16.5%.
`O=C(O)CC1CCCc2ccccc2C1O` (stereo not given): the “activity change, negative = inhibition” value is -7.86%.
Still for that read-out and setting: to `c1ccc(-c2ccccn2)nc1` belongs -3.78%; to `S=C(S)OC1CC2CC1C1CCCC21` (stereo not given), 39.5%.
In the case of `CN1CCc2cccc3c2C1Cc1ccc(O)c(O)c1-3` (stereo not given), the Potency is 20 µM (active).
For the molecule `CC(=O)SCC[N+](C)(C)C`, the “activity change, negative = inhibition” value was 145%.
Same read-out and setting: then `OCC1O[C@H](O)C(Cl)C(O)C1O` (stereo not given in full), with -10.4%.
As for `CCOC(=O)N1CCN(/[N+]([O-])=N/Oc2ccc([N+](=O)[O-])cc2[N+](=O)[O-])CC1`, the Potency was 28.2 µM (active).
As for `CC(C)Cc1ccc([C@H](C)C(=O)O)cc1`, the “activity change, negative = inhibition” value is -9.22%.
With `O=C(/C=C/c1ccc(O)c(O)c1)OCCc1ccccc1`, the Potency was 35.5 µM (active).
As to `NC[C@H]1O[C@@H](n2cnc3c(N)ncnc32)[C@H](O)[C@@H]1O`, the “activity change, negative = inhibition” value is 29%.
The same measure, in the same setting: then `NC(CCCP(=O)(O)O)C(=O)O` (stereo not given), with -8.34%; and `O=C(Nc1ccc2[nH]ncc2c1)C1CCC1`, with -21%.
The same measure, in the same setting: then `NCCCCC(=O)O`, with -8.55%; and `COc1cc(C(O)CO)ccc1OS(=O)(=O)O` (stereo not given), with -11.9%; and `O=C(Nc1ccc2c(c1)CCN(Cc1ncn[nH]1)C2)c1ccccc1-c1ccc(C(F)(F)F)cc1`, with -18.2%.
Still for that read-out and setting: then `NCCCS(=O)(=O)O`, with -19.2%.
Turning to `Cc1cc(NC2CCCCC2)nc(-n2nc(C)cc2C)n1`, the “activity change, negative = inhibition” value was -24.8%.
Same read-out and setting: to `CN1C2CC(OC(=O)[C@H](CO)c3ccccc3)CC1C1OC12` (stereo not given in full) belongs -10.9%; to `NS(=O)(=O)c1ccc(-n2nc(C(F)(F)F)cc2-c2ccc(Cl)cc2)cc1`, 18.5%.
Take `N#C/C(=C\c1ccc(-c2cc(Cl)ccc2Cl)o1)C(=O)Nc1cccc2ncccc12`: the Potency was 56.2 µM (active).
Take `COc1ccc2c(c1)CCC1C2CC[C@@]2(C)C1CC[C@@H]2NCCCCCCN1C(=O)CCC1=O` (stereo not given in full): the “activity change, negative = inhibition” value was -7.78%.
The same measure, in the same setting: then `COc1cccc(C(=O)NCCN2CCN(c3ccc(Cl)cc3)CC2)c1`, with -23%.
With `CN(C)CCC(c1ccc(Cl)cc1)c1ccccn1` (stereo not given), the “activity change, negative = inhibition” value was -10.4%.
Consider `O=C1C(SCCO)=C(SCCO)C(=O)c2ccccc21`, for which the “activity change, negative = inhibition” value is 217%.
Still for that read-out and setting: then `O=C(O)CCCC[C@@H]1CCSS1`, with 0.65%.
As for `Cn1c(=O)c2[nH]c(-c3ccccc3)nc2n(C)c1=O`, the Potency is 79.4 µM (active).
On to `c1cnc2c(c1)ccc1cccnc12`, for which the “activity change, negative = inhibition” value is -2.42%.
Turning to `NCCCCCCCCCCN`, the “activity change, negative = inhibition” value was -13%.

Another test has as its system Zika virus NS2B-NS3 protease (unlinked). Put plainly: Optimization of GU AMC qHTS for Zika virus inhibitors: Unlinked NS2B-NS3 protease assay (AID 1347151).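 For activity change, negative = inhibition: 0% = no-inhibitor control and -100% = no-enzyme control.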 Note: nearly all actives have a fitted effect of over 80% in size. The note with it: recombinant ZIKV NS2B-NS3 protease, fluorogenic AMC substrate; series mostly up to 52.5 µM; activity change, negative = inhibition: at the top concentration. A digest of the protocol:
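Percent inhibition is derived from the 15-min change in AMC fluorescence, normalized against no-inhibitor and no-enzyme controls, then fitted to a 4-parameter Hill curve. Aprotinin was the intraplate control.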
On to `CN(C)C(N)=NCCC[C@H](N)C(=O)O`, for which the “activity change, negative = inhibition” value is 1.36%.
Still for that read-out and setting: to `CS(=O)(=O)c1ccc(-n2nc(C(F)(F)F)cc2-c2ccc(F)cc2)cc1` belongs 2.17%; to `NC(=O)C(=O)O`, -3.2%.
Take `C#C[C@]1(O)CC[C@H]2[C@@H]3CCC4=Cc5oncc5CC4(C)[C@H]3CCC21C` (stereo not given in full): the “activity change, negative = inhibition” value is -2.09%.
Same read-out and setting: then `C=CC(N)CCC(=O)O` (stereo not given), with -5.49%; and `CC1(C)CCC=[N+]1[O-]`, with 4.49%; and `CN1C2CCC1CC(OC(=O)C(O)c1ccccc1)C2` (stereo not given), with 0.319%.
On the same count and under the same terms, then `O=C(O)CC1CCCc2ccccc2C1O` (stereo not given), with -0.468%; and `c1ccc(-c2ccccn2)nc1`, with 3.52%; and `S=C(S)OC1CC2CC1C1CCCC21` (stereo not given), with -8.03%.
As to `CN1CCc2cccc3c2C1Cc1ccc(O)c(O)c1-3` (stereo not given), the Potency is 26.7 µM (active).
Take `CC(=O)SCC[N+](C)(C)C`: the “activity change, negative = inhibition” value is 4.42%.
Take `OCC1O[C@H](O)C(Cl)C(O)C1O` (stereo not given in full): the “activity change, negative = inhibition” value is 1.23%.
Still for that read-out and setting: then `CCOC(=O)N1CCN(/[N+]([O-])=N/Oc2ccc([N+](=O)[O-])cc2[N+](=O)[O-])CC1`, with -11.7%; and `CC(C)Cc1ccc([C@H](C)C(=O)O)cc1`, with -3.16%.
As for `O=C(/C=C/c1ccc(O)c(O)c1)OCCc1ccccc1`, the Potency was 6.7 µM (active).
As to `NC[C@H]1O[C@@H](n2cnc3c(N)ncnc32)[C@H](O)[C@@H]1O`, the “activity change, negative = inhibition” value was 0.274%.
On the same count and under the same terms, to `NC(CCCP(=O)(O)O)C(=O)O` (stereo not given) belongs 2.29%.
The same measure, in the same setting: to `O=C(Nc1ccc2[nH]ncc2c1)C1CCC1` belongs -3.5%; to `NCCCCC(=O)O`, 0.718%; to `COc1cc(C(O)CO)ccc1OS(=O)(=O)O` (stereo not given), 3.46%.
On the same count and under the same terms, then `O=C(Nc1ccc2c(c1)CCN(Cc1ncn[nH]1)C2)c1ccccc1-c1ccc(C(F)(F)F)cc1`, with 2.55%; and `NCCCS(=O)(=O)O`, with -3.65%; and `Cc1cc(NC2CCCCC2)nc(-n2nc(C)cc2C)n1`, with -9.89%.
Regarding `CN1C2CC(OC(=O)[C@H](CO)c3ccccc3)CC1C1OC12` (stereo not given in full), the “activity change, negative = inhibition” value is -0.583%.
On the same count and under the same terms, to `NS(=O)(=O)c1ccc(-n2nc(C(F)(F)F)cc2-c2ccc(Cl)cc2)cc1` belongs -12.9%.
Consider `N#C/C(=C\c1ccc(-c2cc(Cl)ccc2Cl)o1)C(=O)Nc1cccc2ncccc12`, for which the Potency was 26.7 µM (active).
With `COc1ccc2c(c1)CCC1C2CC[C@@]2(C)C1CC[C@@H]2NCCCCCCN1C(=O)CCC1=O` (stereo not given in full), the “activity change, negative = inhibition” value was 9.26%.
On the same count and under the same terms, then `COc1cccc(C(=O)NCCN2CCN(c3ccc(Cl)cc3)CC2)c1`, with 5.94%; and `CN(C)CCC(c1ccc(Cl)cc1)c1ccccn1` (stereo not given), with 11.8%.
Consider `O=C(O)CCCC[C@@H]1CCSS1`, for which the “activity change, negative = inhibition” value was 4.15%.
On to `Cn1c(=O)c2[nH]c(-c3ccccc3)nc2n(C)c1=O`, for which the Potency was 4.74 µM (active).
As to `c1cnc2c(c1)ccc1cccnc12`, the “activity change, negative = inhibition” value was 0.268%.
Still for that read-out and setting: to `NCCCCCCCCCCN` belongs 7.31%.
